# This is a sample that favours compounds with a hit; in the whole collection about 2.5% have one here.
# CFTR F508del cor: correctors of CFTR F508del function in bronchial epithelial cells | CFBE cells, YFP halide quenching; stimulated with forskolin plus potentiator P3; % fluorescence drop versus neutral controls | actives 0.36% (n = 350,000) | activity (quench increase), % at 7.58 µM;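 active = mean added fluorescence quench of at least 8% versus neutral control, with both replicates also reaching 8%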;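 note: cells transiently co-express mutant CFTR-F508del with the halide-sensitive YFP; corrector assay measuring rescue of mutant channel to the surface after 24 h compound exposure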
# Env fusion inh: inhibitors of HIV Env-mediated cell fusion; inhibition, % at 12.3 µM; HeLa-JRFL Env/CEM21 cell fusion, luciferase; actives 1.1% (n = 360,000);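 active = mean replicate inhibition score of at least 50 and every replicate individually at or above 50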;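 note: 0% = plate neutral controls and 100% = maraviroc near 300 nM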
# EWS-Fli inh: blocks EWS/Fli oncoprotein-driven transcription; actives 0.67% (n = 350,000); A673 NR0B1-luciferase reporter, viability-normalised; inhibition, % at 12.6 µM;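 active = mean inhibition of at least 50% after viability correction, with every replicate also passing that limit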;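 note: firefly luciferase signal divided by Alamar Blue viability fluorescence both relative to DMSO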
# GAA850 FXN act: frataxin GAA850 promoter activation | HEK293 lucGAA850 FXN promoter luciferase reporter, 24 h; percent of 10 µM SAHA response | activation, % at 6 µM | actives 0.56% (n = 360,000);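 active = activation above the average of all compounds screened plus 3 SD, cutoff fixed separately per campaign, cut at about 7.5% in these data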;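 note: 0% = DMSO wells and 100% = 10 µM SAHA wells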
# PAX8 inh HTS: inhibitors of PAX8 transcriptional activity in RMG-I cells; RMG-I TPO-luciferase reporter, SteadyGlo, 24 h; inhibition, % at 12.6 µM; actives 1.2% (n = 360,000);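 active = mean replicate inhibition at least 60% with every replicate also reaching 60%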;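 note: luciferase light reporting Pax8 driven TPO promoter activity; plate controls were median of neutral control wells for no effect and mitoxantrone controls for full effect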
# Active calls of the source: *; x = no result shown; ! = not confirmed by another sample; [ ] = dose if it differs, or a comment.
SMILES,CFTR F508del cor,Env fusion inh,EWS-Fli inh,GAA850 FXN act,PAX8 inh HTS
O=C(N[C@H]1C=C[C@H](CC(=O)N2CCOCC2)O[C@H]1CO)c1cccc(F)c1,2,15[16.7 µM],4,x,1
O=C(c1ccccn1)N1C[C@H]2[C@@H](c3ccccc31)[C@@H](CO)N2C(=O)C1CCCC1,1,x,-2,x,-2
Cc1ccc(S(=O)(=O)N(C)C[C@@H]2OCCCC[C@@H](C)Oc3ccc(NC(=O)CCCN(C)C)cc3C(=O)N([C@@H](C)CO)C[C@H]2C)cc1,-1,9[16.7 µM],-9,x,-9
CN1c2ccc(C3=CCCCC3)cc2[C@H]2[C@H](CCN2C(=O)C2CCC2)[C@@H]1CO,2,33[16.7 µM],0,x,69*
COc1ccc(NC(=O)C2(C)Cc3c(-c4ccc5c(c4)OCO5)ccnc3O2)cc1 (stereo not drawn),2,-26,53*,-3,29
COc1ccc(S(=O)(=O)N(C)C[C@H]2Oc3ccc(NC(=O)Nc4cccc5ccccc45)cc3CC(=O)N([C@H](C)CO)C[C@H]2C)cc1,-3,-3[16.7 µM],5,x,x
C[C@@H]1CCCCO[C@@H](CN(C)S(=O)(=O)c2ccc(Cl)cc2)[C@H](C)CN([C@H](C)CO)C(=O)c2cc(NS(=O)(=O)c3ccc(Cl)cc3)ccc2O1,-2,44[16.7 µM],23,x,90*
COC(=O)c1ccc(C(=O)OC)c(NC(=O)CSc2nc(-c3ccco3)cc(C(F)(F)F)n2)c1,x,x,x,2,x
C[C@@H]1CN([C@H](C)CO)C(=O)c2cc(NC(=O)Nc3ccc4c(c3)OCO4)ccc2O[C@H]1CN(C)Cc1ccncc1,-1,58*,-3,-1,4
COc1ccc2[nH]c3c(=S)nc[nH]c3c2c1,1,-41,-15,1,-34
Cc1ccc(S(=O)(=O)N(C)C[C@H]2OCCCC[C@H](C)Oc3ccc(NS(=O)(=O)c4cccs4)cc3C(=O)N([C@H](C)CO)C[C@@H]2C)cc1,-3,-30[16.7 µM],1,x,72*
CN(C)CC(CCC(CN(C)C)C(O)(c1ccccc1)c1ccccc1)C(O)(c1ccccc1)c1ccccc1 (stereo not drawn),1,-45,36,x,87*
CSc1ccc(/C=N/Nc2cccc(C(=O)O)c2)cc1,x,x,x,9.1*,x
COCCCN=C1NN=C(c2cc(C)n(Cc3ccco3)c2C)CS1,18*,-92,54*,6,-35
C[C@H](CO)N1C[C@H](C)[C@@H](CN(C)Cc2ccncc2)Oc2ccc(NC(=O)Nc3ccc(C(F)(F)F)cc3)cc2CC1=O,-1,x,x,x,90*
O=C(Cc1cccs1)N(Cc1ccco1)C1(C(=O)NC2CCCCC2)CCCCC1,x,73*,x,4,23
C[C@H](CO)N1C[C@H](C)[C@H](CN(C)S(=O)(=O)c2ccc(F)cc2)Oc2ccc(NC(=O)Nc3ccccc3)cc2CC1=O,3,55*[16.7 µM],-7,x,-31
Cc1nc2c(-c3ccc(F)cc3)c(C)nn2c(C)c1CCC(=O)NC(C)CCc1ccco1 (stereo not drawn),-3,65*,8,7,31
O=C(Nc1ccc(Cl)c(Cl)c1)N[C@@H]1CC[C@@H](CCn2cc(C3CCCCC3)nn2)O[C@@H]1CO,1,67*![16.7 µM],5,x,-25
CN1C(=O)c2cc(NC(=O)C3CC3)ccc2OC[C@H]2O[C@@H](CC(=O)O)CC[C@@H]21,1,x,x,x,6
CCCNC(=O)Nc1ccc2c(c1)OC[C@H](C)N(S(C)(=O)=O)C[C@H](C)[C@@H](OC)CN(C)C2=O,0,x,x,x,-6
COc1ccc(S(=O)(=O)N2CCCCN3[C@H](CO)[C@H](c4ccc(C#CC(C)C)cc4)[C@H]3C2)cc1,0,x,35,x,77*
O=C1C=CN(C2OC(CO)C(O)C2O)C(=O)C1 (stereo not drawn),9.7*,65*,-9,-2,-5
CCCCC1(Cc2ccc(OC)c([N+](=O)[O-])c2)C(=O)N(c2ccccc2)N(c2ccccc2)C1=O,x,118*,x,3,45
COc1ccc(S(=O)(=O)N(C)C[C@H]2Oc3ccc(NC(=O)Nc4cccc5ccccc45)cc3C(=O)N([C@H](C)CO)C[C@H]2C)cc1,2,17[16.7 µM],-6,x,x
COc1cccc2c1C(=O)c1c(O)c3c(c(O)c1C2=O)C[C@](O)(C(C)=O)C[C@H]3O[C@@H]1C[C@@H](N)[C@@H](O)[C@@H](C)O1,31*,-293,45,-12,112*
O=C(CCc1ccc(S(=O)(=O)NCCc2ccccc2)cc1)N1CCN(Cc2ccc3c(c2)OCO3)CC1,x,77*,x,-7,45

# Bioassay records deposited in PubChem by several laboratories.
